These results are taken from PubChem BioAssay (NCATS).

Inconclusive results are not listed. Active and inactive are the calls of the source. Calls come from the whole dose curve; as a rule, active = well fitted inhibition curve with a large enough effect; inconclusive = small, poorly fitted or top-dose-only effect; inactive = no such curve, though single readings can be large or run the other way.

This test is described as follows: NS1 protein of Zika virus - qHTS assay to identify small molecule inhibitors in human HEK 293 cells (AID 1347053). Note: nearly all actives have a fitted effect of over 55% in size. As to conditions: HEK293 ZIKV MR766 infection, NS1 TR-FRET, 24 h; series mostly up to 46.1 µM. The text has this: National Center for Advancing Translational Sciences [NCATS]
Johns Hopkins University School of Medicine
The non-structural 1 (NS1) protein of zika virus is known to associate with the viral replication complex. This cell-based TR-FRET ZIKV NS-1 assay measures the increased NS-1 protein in human HEK 293 cells after a 24-hour Zika virus infection by a TR-FRET assay readout. A decrease in the Time-resolved fluorescence energy transfer (TR-FRET) signal in this assay by small molecule treatment indicates an inhibitory effect of the small molecule on the expression of Zika virus NS1 correlating with Zika virus replication.
HEK 293 cells were cultured in EMEM (ATCC, Cat. # 30-2003) medium with 10% fetal bovine serum (GE healthcare Life Sciences, Cat. # SH30071.03), and 1% Pen/Strep (Gibco, Cat. # 15140-122). Cells were seeded in the assay plate and incubated at 37 C with 5% CO2 for 20 hours. Compounds were added to cells and incubated for one hour before addition of ZIKV MR766 strain solution to cells (MOI = 0.5). After an incubation at 37 C for 24 hours, the reagent mixture of TR-FRET ZIKV NS1 assay using two anti-ZIKV NS1 antibodies was added to assay plates. The TR-FRET signals in assay plates were measured using an Envision plate reader (PerkinElmer). Data were normalized by using the cell-containing wells without ZIKV as a negative control (0% NS-1) and wells containing ZIKV infected cells as a positive control (100% NS-1 level).
On the technique in general: qHTS replaces the single test concentration by a dilution series.
On to `CCC(CC)(CNC(=O)CCCO)c1cccc(OC)c1`, for which the call was inactive. On to `C[C@](O)(CS(=O)(=O)c1ccc(F)cc1)C(=O)Nc1ccc(C#N)c(C(F)(F)F)c1`, for which the molecule was classed as inactive. In the case of `CC(C)N(CCC(C(N)=O)(c1ccccc1)c1ccccn1)C(C)C` (stereo not given) it was “inactive”.

Regarding `C[C@@H](N)[C@@H](O)c1ccccc1`, the outcome was inactive.

As to `CC(=O)OCC1=C(C(=O)O)N2C(=O)[C@@H](N)[C@H]2SC1`, the result was inactive.

On to `CCN(CC)CCc1c[nH]c2ccccc12`, for which the outcome was inactive. Under `COc1ccc2c(c1OC)C(=O)O[C@H]2[C@@H]1c2cc3c(cc2CCN1C)OCO3` stands “inactive”; under `COC1CC(=C(c2cccs2)c2cccs2)C[N+](C)(C)C1` (stereo not given), “inactive”. Under `c1ccc(CN2CCNCC2)cc1` stands “inactive”. Consider `CCC(C)(C)c1ccc(O)cc1`, for which the molecule was classed as inactive. Under `O=C1c2ccccc2C(=O)c2ccccc21` stands “inactive”; under `C=CCN1C[C@H](C)N([C@H](c2ccc(C(=O)N(CC)CC)cc2)c2cccc(OC)c2)C[C@H]1C`, “inactive”; under `O=[N+]([O-])O[C@H]1CO[C@H]2[C@@H]1OC[C@H]2O[N+](=O)[O-]`, “inactive”. Under `CC(Cc1ccccc1)N(C)Cc1ccco1` (stereo not given) stands “inactive”. Under `COP(=S)(OC)Oc1cc(Cl)c(Cl)cc1Cl` stands “inactive”. Turning to `NC(=O)CS(=O)C(c1ccccc1)c1ccccc1` (stereo not given), the molecule was called inactive. Turning to `C#CC(O)(C=CCl)CC` (stereo not given), the call was inactive. As to `C[C@]12CC[C@@H]3c4ccc(OC(=O)N(CCCl)CCCl)cc4CC[C@H]3[C@@H]1CC[C@@H]2OP(=O)(O)O`, the molecule was classed as inactive. Take `Clc1ccccc1N1CCNCC1`: the outcome was inactive.

For the molecule `Cc1ncsc1CCCl`, the call was inactive. Under `C[C@]12CC[C@@H]3c4ccc(OC(=O)N(CCCl)CCCl)cc4CC[C@H]3[C@@H]1CC[C@@H]2O` stands “inactive”. `Nc1ccccc1`: the outcome was inactive. In the case of `CC(NC(C)(C)C)C(=O)c1cccc(Cl)c1` (stereo not given) it was “inactive”; in that of `ClCCN1CCCC1`, “inactive”. In the case of `O=C1OC(CCN2CCCCC2)OC1(c1ccccc1)c1ccccc1` (stereo not given) it was “inactive”; in that of `C[C@H](N)C(=O)c1ccccc1`, “inactive”. Under `NCCc1ccc(O)cc1` stands “inactive”. Take `CC(C)(N)Cc1ccccc1Cl`: the call was inactive. Under `CN1CC[C@]23c4c5ccc(O)c4O[C@H]2[C@@H](O)C=C[C@H]3[C@H]1C5` stands “inactive”; under `[N-]=[N+]=CC(=O)OC[C@H](N)C(=O)O`, “inactive”; under `CCOC(=O)CC(SP(=S)(OC)OC)C(=O)OCC` (stereo not given), “inactive”. Turning to `CCN[C@@H](C)Cc1ccccc1`, the molecule was classed as inactive. Under `CC(C)(C)NCC(O)c1cc(Cl)c(N)c(C(F)(F)F)c1` (stereo not given) stands “inactive”; under `Oc1ccc(Cl)cc1`, “inactive”. Take `CCC(C)C(C)(COC(N)=O)COC(N)=O` (stereo not given): the call was inactive. Consider `CNCC(=O)c1ccc(O)c(O)c1`, for which the outcome was inactive.

`CN1CCC(O)(c2ccc(F)cc2)C(C(=O)c2ccc(F)cc2)C1` (stereo not given): the molecule was classed as inactive.

Consider `CC(C)NC(C)C`, for which the molecule was classed as inactive. In the case of `CCN[C@H](C)Cc1cccc(C(F)(F)F)c1` it was “inactive”; in that of `CNC(C)(C)Cc1ccccc1`, “inactive”.
